Bioassay records (PubChem BioAssay)
WRN inhibitor – qHTS for Inhibitors of WRN Helicase. Bifunctional 3'-5' exonuclease/ATP-dependent helicase WRN (Homo sapiens), Q14191. WRN helicase unwinding, fluorescent forked duplex, kinetic. Potency, µM (top dose mostly 114 µM), without a hit: top-dose activity change, negative = inhibition, hits mostly inhibitors. hit rate 0.46% among 360,000; note: % is set by controls: 0 for no effect and ±100 for the full control effect; nearly all actives have a fitted effect of over 55% in size
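Primary qHTS, 1536-well format. 20 nM WRN + compound, 15 min RT; start with 100 nM forked fluorophore/quencher duplex, 2 mM ATP (final); kinetic read ex 525/em 598 nm.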
Pol iota inh – qHTS for Inhibitors of Polymerase Iota | DNA polymerase iota (Homo sapiens), Q9UNA4 | Pol iota fluorescent replication assay, 10 min | Potency, µM (top dose mostly 115 µM), without a hit: at the top dose activity, negative = inhibition, hits mostly inhibitors | hit rate 1% among 390,000
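Fluorescent replication assay read twice, at 0 min and 10 min after adding 50 nM (final) substrate. Enzyme (10 nM) and compounds were first incubated 15 min at room temperature; enzyme-free buffer wells were negative controls.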
FEN1 inh – qHTS Assay for the Inhibitors of Human Flap endonuclease 1 (FEN1); Potency, µM (series often up to 114 µM), inactives show at the highest dose activity change, negative = inhibition, actives largely listed as inhibitors; Recombinant FEN1 flap cleavage, fluorescence, 15 min; hit rate 0.35% among 390,000; note: % is set by controls: 0 for no effect and ±100 for the full control effect; nearly all actives have a fitted effect of over 65% in size
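Potency values derive from four-parameter Hill fits of normalized qHTS data. The reaction used 10 nM FEN1 preincubated 15 min at room temperature with compound, then 50 nM DNA substrate, read at 0 and 15 min.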
POLB inh – qHTS Assay for Inhibitors of DNA Polymerase Beta | hit rate 1.3% among 340,000 | Potency, µM (highest dose often 114 µM), for inactives: top-dose activity change, negative = inhibition, hits mostly inhibitors | AID 485314, 2010 | Pol beta primer extension/strand displacement, fluorescence kinetic | P06746; note: % is set by controls: 0 for no effect and ±100 for the full control effect
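Enzyme-only controls used 10 nM Pol beta; buffer lacking enzyme served as negative control. Compound preincubated 15 min, then 50 nM substrate added; 0 and 10 min reads at room temperature.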
POLH inh – qHTS for Inhibitors of Polymerase Eta; hit rate 1.2% among 390,000; DNA polymerase eta (Homo sapiens), Q9Y253; recombinant Pol eta, fluorescent DNA replication assay; Potency, µM (series often up to 114 µM), for inactives: at the top dose activity change, negative = inhibition, hits mostly inhibitors; note: % is set by controls: 0 for no effect and ±100 for the full control effect
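Pol eta (10 nM) was preincubated with compounds for 15 min at room temperature, after which fluorescent replication substrate (50 nM final) was added to start the reaction. Fluorescence was read kinetically at 0 and 10 min.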
POLK inh – qHTS for Inhibitors of Polymerase Kappa | AID 588579, 2011 | DNA polymerase kappa (Homo sapiens), Q9UBT6 | Potency, µM (top dose mostly 107 µM), for the others: at the highest dose activity, negative = inhibition, actives largely listed as inhibitors | purified Pol kappa, fluorescent DNA synthesis assay, 10 min | hit rate 0.53% among 400,000; note: % is set by controls: 0 for no effect and ±100 for the full control effect
Target sequence (Q9UBT6 whole entry, looked up): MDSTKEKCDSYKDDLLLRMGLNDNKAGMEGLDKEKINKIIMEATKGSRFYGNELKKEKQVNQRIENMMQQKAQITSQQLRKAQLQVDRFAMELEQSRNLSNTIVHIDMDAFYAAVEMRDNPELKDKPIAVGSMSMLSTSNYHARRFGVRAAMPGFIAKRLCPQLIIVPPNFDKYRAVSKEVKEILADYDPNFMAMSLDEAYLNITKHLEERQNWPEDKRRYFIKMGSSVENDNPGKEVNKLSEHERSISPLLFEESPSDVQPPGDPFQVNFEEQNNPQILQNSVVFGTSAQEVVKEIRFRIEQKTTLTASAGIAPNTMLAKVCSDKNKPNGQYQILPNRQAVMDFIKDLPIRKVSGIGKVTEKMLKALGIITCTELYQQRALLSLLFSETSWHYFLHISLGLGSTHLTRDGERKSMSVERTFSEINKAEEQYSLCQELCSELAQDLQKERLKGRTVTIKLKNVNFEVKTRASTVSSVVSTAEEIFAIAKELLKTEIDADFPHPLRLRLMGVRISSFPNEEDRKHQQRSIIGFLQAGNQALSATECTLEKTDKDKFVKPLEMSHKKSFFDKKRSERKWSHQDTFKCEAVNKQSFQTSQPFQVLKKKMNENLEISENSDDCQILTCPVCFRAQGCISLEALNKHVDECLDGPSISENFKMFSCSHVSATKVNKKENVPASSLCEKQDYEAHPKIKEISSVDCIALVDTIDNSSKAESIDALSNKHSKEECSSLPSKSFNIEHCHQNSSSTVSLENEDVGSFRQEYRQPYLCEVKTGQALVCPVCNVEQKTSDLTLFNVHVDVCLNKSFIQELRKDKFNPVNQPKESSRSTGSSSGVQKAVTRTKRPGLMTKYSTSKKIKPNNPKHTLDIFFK
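10 nM Pol kappa preincubated 15 min at room temperature with compounds, then reaction started with substrate at 50 nM final. Fluorescence read kinetically at 0 and 10 min; buffer-only wells served as negative control.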
An asterisk follows results filed as active; ? = inconclusive; / = no result given; [ ] = another dose, or the depositor's remark. A selection: hits, their analogues and other compounds. The true share with any hit is near 2.4%. Calls come from the whole dose curve; as a rule, active = well fitted curve in the direction sought with a large enough effect; inconclusive = small, poorly fitted or top-dose-only effect, or another doubt; inactive = no such curve, though single readings can be large; an effect the other way counts as inactive or inconclusive. Potency is the fitted concentration of half-maximal effect.

SMILES	WRN inhibitor	Pol iota inh	FEN1 inh	POLB inh	POLH inh	POLK inh
CC1CCN(c2c(NCc3ccc(C(=O)NCCc4ccc(Cl)cc4)cc3)c(=O)c2=O)CC1	-4.2%	?	-6.3%	31.6µM*	-13.0%	-20.0%
O=C(CN1CCN(S(=O)(=O)c2ccc(F)cc2)CC1)c1ccc(O)c(O)c1	-2.9%	50.5%	-3.3%	-29.9%	-6.2%	-11.5%
O=C1C[C@@H](c2ccc(O)c(O)c2)Oc2cc(O[C@H]3O[C@@H](CO)[C@H](O)[C@@H](O)[C@@H]3O)cc(O)c21	/	/	/	/	/	21.2µM*
N#Cc1ccc(CSc2nnc(NC(=O)c3ccc4ncsc4c3)s2)cc1	?	?	-11.7%	16.5%	31.6µM*	-6.5%
Cc1c(N=C2C=CC(=O)c3ccccc32)c(=O)n(-c2ccccc2)n1C	-20.8%	?	-25.2%	?	44.7µM*	-7.1%
CCn1cc(C(=O)Nc2ncccc2O)c(=O)c2cc(F)c(N3CCN(C(=O)c4ccco4)CC3)cc21	-2.0%[11.6 µM]	70.8µM*	-3.3%	-19.6%	-2.2%	-28.7%
O=C(O)c1cc(N=Nc2c(O)ccc3ccccc23)cc(C(=O)O)c1	-29.2%[57.1 µM]	6.0%	?	-4.1%	17.8µM*	20µM*
CCC(=O)Nc1nnc(SCc2cc(=O)c3cc(C)ccc3[nH]2)s1	/	-15.6%	-3.3%	-11.0%	6.1%	-7.1%[60.1 µM]
COc1ccccc1CCNC(=O)Cc1c(C)c2cc3c(C(C)(C)C)coc3c(C)c2oc1=O	/	-7.4%	-0.5%	3.3%	-17.6%	-11.1%
O=C(N/N=C/c1ccc(-c2cccc([N+](=O)[O-])c2)o1)c1cccs1	11.1%[57.1 µM]	119.2%	5.5%	19.3%	-18.8%	-0.2%
Nc1ncnc2oc(-c3ccoc3)c(-c3ccco3)c12	/	11.2µM*	17.8µM*	/	/	20µM*
COc1ccc(NC(=O)Nc2cn(CC(C)C)c(=O)c3ccccc23)c(OC)c1	/	35.4%	-10.0%	26.7%	-10.8%	-9.8%
COc1ccc2c(c1)C1OCCC1C(c1ccco1)N2 (stereo unspecified)	-4.4%	79.4µM*	1.4%	/	-3.9%	-19.3%
Cc1ccc(C)c(N2CCN(c3nccn4nc(-c5ccc(Br)cc5)cc34)CC2)c1	/	-1.5%	6.3%	10.3%	-9.3%	8.2%
O=C(Nc1ccc(-c2nc3ccccc3[nH]2)cc1)c1ccccc1NS(=O)(=O)c1ccc(F)cc1	-32.3%[57.1 µM]	?	?	-23.8%	28.2µM*	-40.0%
CCC1Nc2ncnc(N3CCCCC3)c2N(Cc2ccccc2)C1=O (stereo unspecified)	7.4%[11.6 µM]	?	8.1%	/	89.1µM*	2.5%
C#CCNC(=O)C1=C[C@H](c2ccc3c(c2)OCO3)C[C@H](OCCCCO)O1	-6.9%	35.5µM*	5.7%	/	50.1µM*	-29.6%
COc1ccc(CNC(=O)c2ccc(CS(=O)Cc3ccccc3Cl)o2)cc1 (stereo unspecified)	/	13.5%	-4.2%	5.0%	-23.5%	3.4%
O=C(/C=C/c1ccco1)OCc1nnc(-c2ccc(Cl)cc2)o1	-18.4%	?	-6.3%	35.5µM*	-12.4%	-22.4%
Nc1ccc(N(CCO)CCO)cc1	-29.7%	2.82µM*	-23.4%	17.8µM*	-20.1%	-40.8%
O=C(CSc1nc2ccccc2c2nc3ccccc3n12)NCc1ccco1	-24.3%	?	?	8.91µM*	?	?
CCOC(=O)c1c(C)[nH]c(C)c1S(=O)(=O)NCC(=O)Nc1cccc(C#N)c1	/	4.7%	-3.1%	12.0%	-25.2%	-11.9%
CCN1CCN(C(=O)c2cc(-c3ccco3)nc3ccccc23)CC1	-15.2%	39.8µM*	9.2%	/	35.5µM*	?
Cc1cccc(NC(=O)Cn2c(=O)nc(-c3ccccc3)c3ccccc32)c1C	/	11.4%	17.6%	-1.6%	1.8%	-11.9%[60.1 µM]
CS(=O)(=O)C1=NSC2=NC(=O)/C(=C\c3ccc(-c4ccccc4)o3)C(=N)N21	/	/	/	23.4%	/	/
SMILES	WRN inhibitor	Pol iota inh	FEN1 inh	POLB inh	POLH inh	POLK inh
CN(C)c1ccc(N=Nc2ccccc2C(=O)O)cc1	/	-2.6%	-4.7%	/	/	-19.1%
CCn1c(SCC(=O)N/N=C(\C)c2ccco2)nnc1-c1ccccc1	1.0%	13.1%	-3.8%	12.6%	-6.3%	5.4%
Cc1ccc(CNC(=O)COC(=O)c2ccccc2OCC(=O)Nc2ccc(Br)cc2)cc1	/	4.9%	1.9%	/	/	8.1%
O=C(N/N=C/c1cccs1)c1cc(-c2ccc(Cl)s2)[nH]n1	-5.3%[11.6 µM]	?	-3.0%	44.7µM*	?	-25.6%
Cc1ccc(NC(=O)CSc2nnc3nc(C)cc(C)n23)cc1	/	-5.3%	-22.0%	24.1%	-13.5%	-6.2%
CCCCCCCCCCCCCCOc1ccc(C(=O)O)o1	/	/	/	/	/	11.9µM*
CCN(CC)c1ccc(/C=C/C(=O)c2cccnc2)cc1	-7.0%	8.5%	15.7%	-25.0%	-4.9%	-13.8%
CCN1C/C(=C/c2ccc(N3CCOCC3)cc2)C(=O)/C(=C/c2ccc(N3CCOCC3)cc2)C1	79.4µM*	79.4µM*	79.4µM*	?	?	?
Cc1ccc(-c2cc(C(=O)N/N=C/c3c[nH]c4ccccc34)n[nH]2)o1	-15.3%	?	-7.1%	28.2µM*	-14.7%	?
COc1ccccc1N1CCN(Cc2cc3c(cc2[N+](=O)[O-])OCO3)CC1	-2.9%	?	-22.3%	0.1%	0.3%	-7.8%
C#CCOCCOCCOCCNc1nc(N2CCN(C(=O)CCCCCCCCCCNC(=O)[C@H]([C@@H](C)CC)n3cc(CCCCCN)nn3)CC2)nc(N2CCN(C(=O)CCCCCCCCCCNC(=O)[C@H](CCCCN)n3cc(CCCC(=O)O)nn3)CC2)n1	0.0%	6.8%	?	/	-26.6%	17.0%
Cc1cc(C)c(S(=O)(=O)Nc2ccc3oc4c(c3c2)C(=O)CC(C)(C)C4)cc1C	/	79.4µM*	-14.8%	-12.4%	-9.6%	-2.8%
C=CCN=c1scc(C)n1/N=C/c1ccc(O)c(O)c1	2.4%	?	12.9%	2.51µM*	-6.2%	?
COc1ccc(C(=O)Nc2ccc(OC)c([N+](=O)[O-])c2)cc1Br	-8.6%	-47.7%	-12.0%	20µM*	?	-15.2%
Cc1cc(N=NC(=O)c2ccccc2)ccc1O	4.7%	?	-15.6%	0.4%	1.8%	-11.9%
O=c1cc(-c2ccc(O)cc2)oc2c([C@@H]3O[C@H](CO)[C@@H](O)[C@H](O)[C@H]3O)c(O)c([C@@H]3O[C@H](CO)[C@@H](O)[C@H](O)[C@H]3O)c(O)c12	-4.4%	-1.0%	-10.9%	-28.5%	-7.9%	-19.5%
O=C(O)c1cccc(S(=O)(=O)Nc2ccc([N+](=O)[O-])cc2O)c1	-20.5%	?	13.8%	12.7%	-1.1%	?
COc1ccccc1C1C=C(c2ccc(Cl)cc2)Nc2nc(-c3ccc(Cl)cc3)nn21 (stereo unspecified)	/	2.5%	-3.0%	-16.6%	-18.9%	-11.9%
